Test results taken from PubChem BioAssay (EPA / NIEHS).
Records with an inconclusive call do not appear. Calls of active or inactive are those of the source. How the source made its calls: active means hit-call score of the fitted dose curve at least 0.9, where 1 is the maximum; inconclusive means response in the unintended direction; inactive means score below 0.9.

experiment: TOX21_p53_BLA_p5_viability: Viability Assessment in the Tox21 HCT-116 p53 Agonism Beta-lactamase Assay, Phase 5 (AID 2283600)
Source text: TOX21_p53_BLA_p5 is a cell-based, single-readout assay that uses HCT116, a human intestinal cell line, […] in a 1536-well plate.TOX21_p53_BLA_p5_viability is an assay readout measuring cellular ATP content and detected with CellTiter-Glo Luciferase-coupled ATP quantitation.TOX21_p53_BLA_p5_viability used a type of viability reporter where loss-of-signal activity can be used to understand changes in the cell viability. Furthermore, this assay endpoint can be referred to as a secondary readout, because this assay has produced multiple assay endpoints where this one serves a viability function. To generalize the intended target to other relatable targets, this assay endpoint is annotated to the cell cycle intended target family, where the subfamily is cytotoxicity.
Thawing Method: Place 14 mL of pre-warmed thaw medium into a 15 mL of conical tub. Remove the vial of cells to be thawed from liquid nitrogen and thaw rapidly by placing at 37C in a water bath with gentle agitation for 1-2 minutes. Decontaminate the vial by wiping with 70% ethanol before opening in a biological safety cabinet. Transfer the vial contents drop-wise into 14 mL of thaw medium in a sterile 15-mL conical tub. Centrifuge cells at 900 rpm for 4 minutes and resuspend in thaw medium. Transfer contents to the T75 tissue culture flask containing Thaw Medium and place flask in a humidified 37C/5% CO2 incubator. Switch to growth medium at first passage.Propagation Method: Aspirate medium, rinse once in DPBS, add 0.25% Trypsin/EDTA and swirl to coat the cell evenly. Add an equal volume of Growth Medium to inactivate Trypsin after 2-3 minutes incubation at 37C. Centrifuge cells at 900 rpm for 4 minutes and resuspend in growth medium. Cell should be passage or fed at least twice a week.Assay Protocol: Harvest cells from culture in growth medium and resuspend in assay medium. 2.2 Dispense 4000 cells/5 uL/well into 1536-well black/clear bottom plates using a Multidrop dispenser. After the cells were incubated at 37C for 5 hours, 23 nL of compounds dissolved in DMSO were transferred to the assay plate by a PinTool resulting in a 217-fold dilution. Incubate the plates for 16 hours at 37C, 5% CO2. Add 1 uL of 6X LiveBLAzer FRET B/G (CCF4-AM) Substrate Mixture to each well using a BioRAPTR dispenser and incubate the plates at room temperature for 2 hours. Measure fluorescence intensity at 460 and 530 nm emission and 405 nm excitation by an Envision detector. Data is expressed as the ratio of 460nm/530nm emissions. Add 4 uL of Cell-titer Glo to each well using BioRAPTR and incubate the plates at room temperature for […]. For cell viability readout that measures cytotoxicity, 4 ul/well of CellTiter-Glo reagent was added into the assay plates using a Flying Reagent Dispenser. After 30 min incubation at room temperature, the luminescence intensity in the plates was measured using a ViewLux plate reader.

SMILES	outcome
COCCOC(=O)CC#N	inactive
C=CC(C)(O)CC/C=C(/C)CCC=C(C)C (stereo not given)	inactive
CC1(C)S[C@@H]2[C@H](NC(=O)[C@@H](NC(=O)N3CCNC3=O)c3ccccc3)C(=O)N2[C@H]1C(=O)O	inactive
CC1=C(C(=O)O)N2C(=O)[C@@H](NC(=O)[C@H](N)c3ccccc3)[C@H]2SC1	inactive
S=C(SSSSSSC(=S)N1CCCCC1)N1CCCCC1	inactive
CC(C)C(=O)O	inactive
C1CCc2nnnn2CC1	inactive
COC(=O)C(C)(C)C	inactive
O=C(Oc1ccccc1C(=O)O)c1ccccc1O	inactive
CN(C)Cc1ccccc1	inactive
c1ccc2nccnc2c1	inactive
CC/C=C(\C(=O)N[C@@H]1C(=O)N2C(C(=O)OCOC(=O)C(C)(C)C)=C(COC(N)=O)CS[C@H]12)c1csc(N)n1	inactive
NC(=O)Cc1cccc2ccccc12	inactive
NS(=O)(=O)c1ccccc1Cl	inactive
CC(CC(=O)O)CC(C)(C)C (stereo not given)	inactive
NS(=O)(=O)c1cc2c(cc1Cl)NC(C(Cl)Cl)NS2(=O)=O (stereo not given)	inactive
CNS(=O)(=O)Cc1ccc2[nH]cc(CCN(C)C)c2c1	inactive
C#CC(O)CCCCC (stereo not given)	inactive
CC1CCCC(=O)C1=O (stereo not given)	inactive
COC(C)OC	inactive

SMILES	outcome
Cc1ccccc1N1C(=O)c2cc(S(N)(=O)=O)c(Cl)cc2NC1C (stereo not given)	inactive
COC(=O)NCCC[Si](OC)(OC)OC	inactive
FC(F)(F)c1cccc(Cl)c1	inactive
O=C(CCNNC(=O)c1ccncc1)NCc1ccccc1	inactive
CCCCCCCC/C=C\CCCCCCCC(=O)OCCOC(=O)CCCCCCC/C=C\CCCCCCCC	inactive
COc1ccc(-c2cc(=O)c3c(O)cc(O[C@@H]4O[C@H](CO[C@@H]5O[C@@H](C)[C@H](O)[C@@H](O)[C@H]5O)[C@@H](O)[C@H](O)[C@H]4O)cc3o2)cc1O	inactive
O=[N+]([O-])c1ccc(Oc2ccc([N+](=O)[O-])cc2)cc1	inactive
COc1cc(Cl)ccc1Cl	inactive
CC(=O)OCC(=O)Nc1cc(C#N)cc(NC(=O)COC(C)=O)c1Cl	inactive
CCN(CC)CCOC(=O)C(c1ccccc1)C1CCCCC1 (stereo not given)	inactive
CCCCC(CC)COC(=O)CC#N (stereo not given)	inactive
CC(C)Cc1ccc([C@H](C)C(=O)O)cc1	inactive
COC(=O)NN	inactive
CCOC(=O)C(C)(C)C	inactive
O=C1OC(OC(=O)c2cccnc2Nc2cccc(C(F)(F)F)c2)c2ccccc21 (stereo not given)	inactive
O=C1NC(=O)[C@H]2[C@@H]1[C@@H]1C=C[C@H]2C1	inactive
NC(=O)Nc1nc2ccccc2[nH]1	inactive
Cn1nnnc1SCC1=C(C(=O)O)N2C(=O)[C@@H](NC(=O)[C@H](OC=O)c3ccccc3)[C@H]2SC1	inactive
CC(C)C(=O)OCC(C)(C)C(O)C(C)C (stereo not given)	inactive
CCC(=O)CC	inactive
